Results filed as inconclusive are left out. Activity calls are given as the source filed them. The calls were made as follows, unless noted: active = hit-call score of the fitted dose curve at least 0.9, where 1 is the maximum; inconclusive = response in the unintended direction; inactive = score below 0.9.

Test [1] in a line: Tanguay_ZF_120hpf_NC_legacy: (Legacy) Oregon State University Tanguay Lab 120 Hour Post-fertilization zebrafish Assay for Notochord and Tail Malformation (AID 2283656). An outline of the steps: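 Dechorionated Tropical 5D wild-type zebrafish embryos, one per well from 6 hpf, statically exposed to 120 hpf at 28C in 0.64% DMSO final. Notochord distortion scored present/absent by brightfield; dead embryos excluded.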

Test [2] can be described thus: Tanguay_ZF_120hpf_TR_legacy: (Legacy) Oregon State University Tanguay Lab 120 Hour Post-fertilization zebrafish Assay for Touch Response (AID 2283667). An outline of the steps: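 Tropical 5D wild-type zebrafish embryos statically exposed to 120 hpf at 28°C, sealed and dark-covered, 0.64% DMSO final; touch response scored as present/absent by brightfield microscopy at 120 hpf. Trimethyltin chloride 5 uM positive control; dead embryos not scored.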

The nature of test [3]: Tanguay_ZF_120hpf_ActivityScore_legacy: (Legacy) Oregon State University Tanguay Lab 120 Hour Post-fertilization zebrafish Assay Score for Activity (AID 2283742). The essentials: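 Dechorionated Tropical 5D embryos, one per well from 6 hpf, statically exposed to 120 hpf at 28 °C in 0.64% DMSO. Mortality and malformations scored binary by brightfield microscopy; activity score combines 18 endpoints, fitted positively versus DMSO.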

For test [4], the target named is Estrogen receptor (Homo sapiens) (UniProt P03372). In words: OT_ER_ERaERa_1440: Odyssey Thera (OT) 24-hour HEK293T Protein-Complementation Assay for Estrogen Receptor-alpha/-alpha Homodimer (AID 2283349).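 Also: hits raise fluorescence above DMSO for agonists and antagonists alike.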 The essentials:
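HEK293T cells stably expressing the human ER alpha ligand-binding domain (aa 310-547) as a homodimer PCA were dosed for 24 hours. Fluorescence intensity was read by laser scanning cytometry, and gain of signal was fitted relative to DMSO vehicle.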

For test [5] the target is unchanged. In words: OT_ER_ERaERa_0480: Odyssey Thera (OT) 8-hour HEK293T Protein-Complementation Assay for Estrogen Receptor-alpha/-alpha Homodimer (AID 2283351).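 Also: rise in fluorescence from reassembled reporter fragments on ERα LBD homodimer in nucleus or whole cell.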 The essentials: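 HEK293T, stable ERα LBD (aa 310-547) PCA homodimer; 8 h compound exposure; fluorescence intensity, laser scanning cytometer; positive fitting direction, DMSO baseline.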
The target of test [6] is Estrogen receptor (Homo sapiens) + Estrogen receptor beta (Homo sapiens) (UniProt P03372+Q92731). In words: OT_ER_ERaERb_1440: Odyssey Thera (OT) 24-hour HEK293T Protein-Complementation Assay for Estrogen Receptor-alpha/-beta Homodimer (AID 2283356).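 Also: heteromer of ER alpha and ER beta binding domains; hits raise reporter fluorescence and both agonists and antagonists give an increase.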 The essentials:
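Fragment complementation between ER alpha (310-547) and ER beta (263-489) ligand-binding domains in HEK293T cells; signal read 24 h post-dosing by laser scanning cytometer. Gain of fluorescence relative to DMSO fitted.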

Test [7] concerns the target Estrogen receptor (Homo sapiens) (UniProt P03372). In words: OT_ERa_GFPERaERE_0480: Odyssey Thera (OT) 8-hour HeLa Transcription Induction Assay for Estrogen Receptor (AID 2283381; active = hit-call score of the fitted dose curve at least 0.9, where 1 is the maximum; inactive = score below 0.9). The essentials: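 Fluorescent reporter signal, imaged by microscopy and scored with image-analysis algorithms, was taken 8 h after chemical dosing of HeLa cells; activity was fitted upward relative to DMSO.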

For test [8] the target is unchanged. In words: OT_ERa_GFPERaERE_0120: Odyssey Thera (OT) 2-hour HeLa Transcription Induction Assay for Estrogen Receptor (AID 2283382). An outline of the steps:
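HeLa, 384-well, 2 h chemical exposure; GFP reporter induction (ERE), fluorescence microscopy; high content image analysis; positive fitting direction vs DMSO.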

Test [9] has the same target. In words: CCTE_Deisenroth_AIME_384WELL_LUC_Active: CCTE's 384-well Estrogen Receptor Transactivation Assay with AIME metabolic competence (ERTA luciferase; metabolism positive), Deisenroth Lab (AID 2284030). The essentials: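 VM7Luc4E2 breast cells were given, for 24 hours, medium pre-incubated for 2 hours with parent chemical (0.002-200 uM, 10 concentrations) and alginate-encapsulated phenobarbital/beta-naphthoflavone-induced rat hepatic S9. Luciferase gain of signal was fitted against 17beta-estradiol; n=4 or more.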

For test [10] the target is unchanged. In words: CCTE_Deisenroth_AIME_384WELL_LUC_Inactive: CCTE's 384-well Estrogen Receptor Transactivation Assay without AIME metabolic competence (ERTA luciferase; metabolism negative), Deisenroth Lab (AID 2284038).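 Also: VM7Luc4E2 breast cells given medium preincubated 2 h with S9-free microspheres; hits raise estrogen receptor luciferase signal so potencies reflect agonists.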 An outline of the steps:
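Metabolism-negative mode: chemicals (10-point, 0.002–200 uM) held 2 h with alginate-water microspheres, then conditioned medium applied to VM7Luc4E2 cells for 24 h. Luciferase induction referenced to 17beta-estradiol.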

Test [11] shares this target. In words: CCTE_Deisenroth_AIME_384WELL_LUC_Shift: CCTE's 384-well Estrogen Receptor Transactivation Assay with AIME metabolic competence data shift (ERTA luciferase; difference in metabolism positive and negative), Deisenroth Lab (AID 2284041; active = hit-call score of the fitted dose curve at least 0.9, where 1 is the maximum; inactive = score below 0.9;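 also: shift is response with S9 minus without S9 so positive means metabolism raised ER signal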). An outline of the steps:
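Chemicals (0.002–200 uM, 10 points) pre-incubated 2 h with alginate-encapsulated induced male Sprague Dawley rat liver S9 or S9-free, then medium applied 24 h to VM7Luc4E2 cells; luciferase. Endpoint is per-concentration difference, S9-positive minus negative.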

The target of test [12] is PGR (gene 5241) (UniProt P06401). In words: TOX21_PR_BLA_Followup_Agonist_ratio: Tox21 HEK293 Progesterone Receptor (PR) Agonism Beta-lactamase Follow-Up Assay, Ratio (AID 2283933). The essentials:
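HEK293T PR-UAS-bla, 2% CS-FBS; 6 hr preincubation, cpd/DMSO pinned, 16 hr 37C/5% CO2; LiveBLAzer B/G 2 hr RT; FRET ch2/ch1 ratio, agonist direction vs DMSO. Viability by CellTiter-Glo in same wells.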

Test [13] has the same target. In words: TOX21_PR_BLA_Followup_Antagonist_ratio: Tox21 HEK293 Progesterone Receptor (PR) Antagonism Beta-lactamase Follow-Up Assay, Ratio (AID 2283934). An outline of the steps:
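HEK293T PR-UAS-bla, 2% CS-FBS; 6 hr plating, then cpd + R5020 (1 nM final), 16 hr 37C/5% CO2. B/G FRET substrate 2 h RT. Ratio ch2/ch1 vs DMSO; CellTiter-Glo viability multiplexed, autofluorescence checked.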

The target is the same in test [14]. In words: TOX21_PR_LUC_Followup_Agonist: Tox21 HEK293 Progesterone Receptor (PR) Agonism Luciferase Follow-Up Assay (AID 2283937; active = hit-call score of the fitted dose curve at least 0.9, where 1 is the maximum; inactive = score below 0.9). The essentials: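 Cells: HEK293-PR-A-luc, 3,000/well, 10% charcoal-stripped FBS assay medium. Compound added after 5 h; 16 h, 37C, 0% CO2. ONE-Glo luciferase, luminescence. Positive fit vs DMSO.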
The nature of test [15]: CCTE_Deisenroth_H295R-HTRF_384WELL_ESTRADIOL: CCTE's H295R-HTRF Assay Evaluation of Estradiol Concentration, Deisenroth Lab (AID 2284361; active = hit-call score of the fitted dose curve at least 0.9, where 1 is the maximum; inactive = score below 0.9). The settings on record: actives raise or lower the signal. An outline of the steps: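 H295R cells exposed 48 h to chemicals at 0.001 - 100 uM final (nine points, triplicate); estradiol in conditioned medium measured by HTRF immunoassay, fitted bidirectionally versus DMSO. Viability by CellTiter-Glo on same plates.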

A short description of test [16]: CCTE_Deisenroth_H295R-HTRF_384WELL_TESTOSTERONE: CCTE's H295R-HTRF Assay Evaluation of Testosterone Concentration, Deisenroth Lab (AID 2284373; active = hit-call score of the fitted dose curve at least 0.9, where 1 is the maximum; inactive = score below 0.9). Conditions: actives raise or lower the signal. The essentials: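 Testosterone secreted into medium was quantified by direct HTRF immunoassay after a 48 h treatment of H295R adrenocortical cells (nine concentrations, 0.001–100 uM final). Gain or loss fitted relative to DMSO; CellTiter-Glo viability read on same plates.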
(In general: TR-FRET usually uses a lanthanide donor and a delayed reading to cut background.)

The nature of test [17]: CCTE_Deisenroth_H295R-HTRF_384WELL_CTOX: Cytotoxicity Assessment in CCTE's H295R-HTRF Assay, Deisenroth Lab (AID 2284380). An outline of the steps:
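H295R adrenocortical carcinoma cells plated 24 h, then exposed 48 h to nine-point series 0.001–100 uM final, triplicate, n=5. ATP measured by CellTiter-Glo 2.0 luminescence on same plates after medium collection; loss versus DMSO.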

The target in test [18] is human CYP2C9, CYP2C9 (gene 1559) (UniProt P11712). In words: NVS_ADME_hCYP2C9: NovaScreen (NVS) CYP450-related Enzyme Activity (ADME) Assay for human CYP2C9 (AID 2283108). An outline of the steps: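 Recombinant human CYP2C9 expressed in SF9 cells, fluorogenic substrate, fluorescence read 0.75 h after dosing. Chemicals first run in duplicate at 10 uM, with actives followed in concentration series; loss of signal versus acetonitrile baseline.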
Chain of human CYP2C9, CYP2C9 (gene 1559) (P11712 whole entry, looked up): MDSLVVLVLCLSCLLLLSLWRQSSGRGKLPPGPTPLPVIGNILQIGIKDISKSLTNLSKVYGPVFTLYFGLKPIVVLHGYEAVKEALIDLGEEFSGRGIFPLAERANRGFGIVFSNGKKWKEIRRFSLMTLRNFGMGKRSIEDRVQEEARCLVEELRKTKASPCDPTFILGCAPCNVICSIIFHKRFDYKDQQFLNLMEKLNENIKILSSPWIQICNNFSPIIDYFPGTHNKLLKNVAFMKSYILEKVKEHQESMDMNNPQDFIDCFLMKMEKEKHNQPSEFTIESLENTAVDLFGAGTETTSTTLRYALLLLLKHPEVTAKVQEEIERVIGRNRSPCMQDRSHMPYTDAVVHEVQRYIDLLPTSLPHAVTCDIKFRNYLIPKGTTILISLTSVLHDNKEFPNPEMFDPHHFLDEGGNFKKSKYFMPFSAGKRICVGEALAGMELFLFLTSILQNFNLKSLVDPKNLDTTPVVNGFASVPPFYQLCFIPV

Test [19] concerns the target Cytochrome P450 2C19 (Homo sapiens) (UniProt P33261). In words: NVS_ADME_hCYP2C19: NovaScreen (NVS) CYP450-related Enzyme Activity (ADME) Assay for human CYP2C19 (AID 2283113).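 Also: potency for inhibition seen as loss of fluorescent signal.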 The essentials: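 Compounds first screened in duplicate at 10 uM, then confirmed in concentration series. Insect-cell-expressed human CYP2C19 turned over a fluorogenic substrate, and fluorescence was read after 1 h. Inhibition taken as signal loss relative to acetonitrile.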

Test [20] addresses human Peroxisome Proliferator-activated Receptor alpha (PPARa), PPARA (gene 5465) (UniProt Q07869). In words: NVS_NR_hPPARa: NovaScreen (NVS) Nuclear Receptor Binding Assay for human Peroxisome Proliferator-activated Receptor alpha (PPARa) (AID 2283359).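 Also: activity means loss of TR-FRET signal versus DMSO baseline.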 The essentials: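 Cell-free TR-FRET binding assay with extracted PPARα protein, read 1 h after dosing. Primary screen in duplicate at 25 uM, with actives retested in concentration series. Loss of signal versus DMSO.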

Chain of Estrogen receptor (Homo sapiens) (P03372 whole entry, looked up, the tested form may be a part): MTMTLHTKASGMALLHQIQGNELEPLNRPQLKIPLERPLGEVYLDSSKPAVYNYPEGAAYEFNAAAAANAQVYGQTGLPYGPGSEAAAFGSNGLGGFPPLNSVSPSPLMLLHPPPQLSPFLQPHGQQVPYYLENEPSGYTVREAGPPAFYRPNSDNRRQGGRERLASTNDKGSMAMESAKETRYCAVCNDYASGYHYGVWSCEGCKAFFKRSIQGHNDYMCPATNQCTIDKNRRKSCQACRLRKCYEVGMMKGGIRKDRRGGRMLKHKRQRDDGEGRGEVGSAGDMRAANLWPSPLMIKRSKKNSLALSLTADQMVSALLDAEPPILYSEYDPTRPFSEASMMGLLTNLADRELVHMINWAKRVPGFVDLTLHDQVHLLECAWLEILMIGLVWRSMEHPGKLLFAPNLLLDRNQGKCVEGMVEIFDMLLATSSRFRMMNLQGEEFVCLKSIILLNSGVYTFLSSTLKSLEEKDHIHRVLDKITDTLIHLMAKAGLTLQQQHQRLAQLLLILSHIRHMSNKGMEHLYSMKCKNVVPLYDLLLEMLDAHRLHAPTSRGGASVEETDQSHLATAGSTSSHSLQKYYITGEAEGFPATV
Chain of PGR (gene 5241) (P06401 whole entry, looked up): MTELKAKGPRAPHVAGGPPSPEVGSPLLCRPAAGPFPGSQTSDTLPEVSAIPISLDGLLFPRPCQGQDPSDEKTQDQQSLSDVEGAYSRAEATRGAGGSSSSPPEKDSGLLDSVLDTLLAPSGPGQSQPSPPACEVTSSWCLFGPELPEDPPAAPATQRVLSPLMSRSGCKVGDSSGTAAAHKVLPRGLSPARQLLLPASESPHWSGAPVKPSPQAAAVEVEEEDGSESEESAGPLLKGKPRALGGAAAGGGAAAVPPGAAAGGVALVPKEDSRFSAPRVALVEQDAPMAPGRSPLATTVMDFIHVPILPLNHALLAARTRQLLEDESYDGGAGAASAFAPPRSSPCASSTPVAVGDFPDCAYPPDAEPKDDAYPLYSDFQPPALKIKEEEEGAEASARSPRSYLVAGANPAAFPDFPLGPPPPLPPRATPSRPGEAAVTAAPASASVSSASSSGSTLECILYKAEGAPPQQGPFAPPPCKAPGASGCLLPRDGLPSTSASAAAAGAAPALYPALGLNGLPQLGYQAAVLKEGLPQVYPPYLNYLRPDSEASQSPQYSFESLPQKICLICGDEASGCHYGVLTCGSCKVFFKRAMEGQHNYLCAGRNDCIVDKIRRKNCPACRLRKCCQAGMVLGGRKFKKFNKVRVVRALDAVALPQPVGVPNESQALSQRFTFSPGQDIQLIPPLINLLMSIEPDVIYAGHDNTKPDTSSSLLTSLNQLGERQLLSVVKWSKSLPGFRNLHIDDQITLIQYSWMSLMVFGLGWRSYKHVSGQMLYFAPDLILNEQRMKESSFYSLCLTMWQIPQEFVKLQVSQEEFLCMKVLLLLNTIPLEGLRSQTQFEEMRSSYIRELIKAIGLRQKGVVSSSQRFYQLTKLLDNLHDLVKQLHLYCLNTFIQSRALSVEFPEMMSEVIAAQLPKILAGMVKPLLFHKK
Chain of Estrogen receptor (Homo sapiens) + Estrogen receptor beta (Homo sapiens) (P03372 whole entry, looked up, the tested form may be a part): as the sequence (P03372 whole entry, looked up, the tested form may be a part) above
Chain of Estrogen receptor (Homo sapiens) + Estrogen receptor beta (Homo sapiens) (Q92731 whole entry, looked up, the tested form may be a part): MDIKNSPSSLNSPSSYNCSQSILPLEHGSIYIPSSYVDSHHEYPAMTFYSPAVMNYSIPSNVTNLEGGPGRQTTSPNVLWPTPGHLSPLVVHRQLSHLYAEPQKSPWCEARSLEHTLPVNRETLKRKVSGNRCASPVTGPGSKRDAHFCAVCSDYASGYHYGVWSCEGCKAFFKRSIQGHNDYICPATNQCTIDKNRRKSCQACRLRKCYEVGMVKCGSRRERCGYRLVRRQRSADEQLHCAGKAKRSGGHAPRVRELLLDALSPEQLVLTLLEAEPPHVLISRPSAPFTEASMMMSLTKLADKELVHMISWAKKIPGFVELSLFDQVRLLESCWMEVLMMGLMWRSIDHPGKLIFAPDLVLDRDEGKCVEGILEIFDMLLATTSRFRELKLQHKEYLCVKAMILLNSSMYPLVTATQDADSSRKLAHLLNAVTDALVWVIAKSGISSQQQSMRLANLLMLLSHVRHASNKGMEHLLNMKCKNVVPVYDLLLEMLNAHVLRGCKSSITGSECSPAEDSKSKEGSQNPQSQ
Chain of human Peroxisome Proliferator-activated Receptor alpha (PPARa), PPARA (gene 5465) (Q07869 whole entry, looked up): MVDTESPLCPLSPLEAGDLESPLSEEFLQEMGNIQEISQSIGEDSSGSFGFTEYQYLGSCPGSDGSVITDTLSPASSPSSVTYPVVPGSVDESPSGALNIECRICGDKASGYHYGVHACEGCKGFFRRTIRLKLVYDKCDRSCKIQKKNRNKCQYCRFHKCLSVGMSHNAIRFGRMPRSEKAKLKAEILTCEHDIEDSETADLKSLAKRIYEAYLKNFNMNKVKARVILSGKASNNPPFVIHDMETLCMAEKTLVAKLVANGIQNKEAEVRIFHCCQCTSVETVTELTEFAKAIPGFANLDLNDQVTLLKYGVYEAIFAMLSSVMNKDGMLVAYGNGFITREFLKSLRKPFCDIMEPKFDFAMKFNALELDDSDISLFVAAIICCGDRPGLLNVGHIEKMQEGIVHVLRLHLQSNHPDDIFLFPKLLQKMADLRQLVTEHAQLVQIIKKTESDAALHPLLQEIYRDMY

As for `N#CCCCCC#N`, the compound was called inactive in test [1], in test [2] and in [3].

Regarding `CCCC=NO`, the call in test [4], in [5], in test [6], in test [7], in test [8] and in test [9] was inactive. Also, the call in [10] and in test [11] was inactive.

With `C[C@]12CC[C@H]3[C@@H](CC[C@@]45O[C@@H]4C(O)=C(C#N)C[C@]35C)[C@@H]1CC[C@@H]2O`, the result (with PGR (gene 5241) [12]; with PGR (gene 5241) [13]; with PGR (gene 5241) [14]; in [17]) was inactive. Moreover, the AC50 (commonly the concentration at which the activity in the assay is half-maximal) in test [15] was 3.06 µM (active); in test [16], 19 µM (active).

On to `CC(C)(c1cc(Cl)c(O)c(Cl)c1)c1cc(Cl)c(O)c(Cl)c1`, for which the AC50 was 2.29 µM (active) in test [18], 0.992 µM (active) in [19] and 20.2 µM (active) in test [20].

(Values after PubChem BioAssay (EPA / NIEHS).)
